Experimental data from PubChem BioAssay (NCI).
The panel holds about 83,000 compounds, 20% with a hit somewhere; the sample as a whole holds those more often.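 Percent growth is the endpoint: 0 to 100 indicates growth inhibition (40 means 60% inhibition), 0 means no net growth, and negative values indicate cell death.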 Calls of active or inactive are those of the source. The calls were made as follows: active = growth percent below 10; inactive = the rest.

How the values were obtained:
Assay in all cases: NCI-60 one-dose screen, 48 h (100 = growth as untreated, 0 = no growth, -100 = all killed)
Conditions in all cases: 10 µM unless noted
T-47D breast = test system: T-47D breast
BT-549 breast = test system: BT-549 breast
MDA-MB-435 melanoma = test system: MDA-MB-435 melanoma
SW-620 colon = test system: SW-620 colon
MCF7 breast = test system: MCF7 breast
HCT-116 colon = test system: HCT-116 colon
HCC-2998 colon = test system: HCC-2998 colon
KM12 colon = test system: KM12 colon

Measured: growth

Nc1c(C(=O)Nc2ccccc2)sc2nc3c(cc12)CN(Cc1ccccc1)CC3
inactive: T-47D breast 60.9% | BT-549 breast 50.8% | MDA-MB-435 melanoma 52.1% | SW-620 colon 76.9% | MCF7 breast 77.9% | HCT-116 colon 65.1% | HCC-2998 colon 79.1% | KM12 colon 56.4%

CC1Cc2c(N(C)C)ncnc2N(C)c2ccc(Cl)cc21 (centres undefined)
inactive: T-47D breast 37.1% | BT-549 breast 24.6% | SW-620 colon 17.9% | MCF7 breast 15.2% | HCT-116 colon 16.9% | HCC-2998 colon 50.1% | KM12 colon 23.6%
active: MDA-MB-435 melanoma -32.2%

CC1=CNNc2c3ncnc-3ncn21
inactive: T-47D breast 101% | BT-549 breast 106% | MDA-MB-435 melanoma 111% | SW-620 colon 102% | MCF7 breast 111% | HCT-116 colon 102% | HCC-2998 colon 102% | KM12 colon 103%

O=[N+]([O-])c1ccc(S(=O)(=O)N2CCN(c3ccnc4cc(Cl)ccc34)CC2)c([N+](=O)[O-])c1
inactive: T-47D breast 60.3% | BT-549 breast 97.6% | MDA-MB-435 melanoma 98.1% | SW-620 colon 40.5% | MCF7 breast 52.7% | HCT-116 colon 77.5% | HCC-2998 colon 106% | KM12 colon 103%

Cc1ccc(C(=O)c2sc3nc4c(cc3c2N)CCCC4)c(C)c1
inactive: T-47D breast 35.4% | BT-549 breast 55.8% | SW-620 colon 30.3% | MCF7 breast 21% | HCT-116 colon 25.3% | HCC-2998 colon 39.6% | KM12 colon 33.9%
active: MDA-MB-435 melanoma -44.5%

COc1cc(-n2nc(C(=O)Nc3ccc(C(=O)O)cc3)nc2-c2ccccc2)cc(OC)c1OC
inactive: T-47D breast 79% | BT-549 breast 105% | MDA-MB-435 melanoma 113% | SW-620 colon 101% | MCF7 breast 93.5% | HCT-116 colon 91.7% | HCC-2998 colon 97.9% | KM12 colon 105%

CC(=O)Oc1cccc(OC(C)=O)c1OC(C)=O
inactive: T-47D breast 97.1% | BT-549 breast 94.3% | MDA-MB-435 melanoma 94.6% | SW-620 colon 114% | MCF7 breast 88.7% | HCT-116 colon 89.5% | HCC-2998 colon 92.1% | KM12 colon 105%

Nc1nn2cc(-c3ccc(Cl)s3)nc2c2ccccc12
inactive: T-47D breast 55.8% | BT-549 breast 105% | MDA-MB-435 melanoma 93.4% | SW-620 colon 98.6% | MCF7 breast 44.3% | HCT-116 colon 77.6% | HCC-2998 colon 92.4% | KM12 colon 79.2%

C=C1C(=O)O[C@H]2[C@H]1CC/C(Cn1cc(-c3ccsc3)nn1)=C\CC[C@@]1(C)O[C@@H]21
active: T-47D breast -62% | BT-549 breast -56.3% | MDA-MB-435 melanoma -16% | SW-620 colon -71.3% | MCF7 breast -72.6% | HCT-116 colon -96.4% | HCC-2998 colon -46.7%
inactive: KM12 colon 34.3%

COc1cc(-c2cc(/C=C3\CCCCC3=O)[nH]n2)cc(OC)c1OC
inactive: T-47D breast 90.1% | BT-549 breast 99.7% | MDA-MB-435 melanoma 102% | SW-620 colon 101% | MCF7 breast 92.5% | HCT-116 colon 89% | HCC-2998 colon 106% | KM12 colon 94.4%

Nc1ccccc1C#C/C=C\C#Cc1cccc(O)c1
active: MDA-MB-435 melanoma 6.89%
inactive: T-47D breast 55.2% | BT-549 breast 44.8% | SW-620 colon 32.4% | MCF7 breast 35.9% | HCT-116 colon 42.3% | HCC-2998 colon 41.3% | KM12 colon 27.9%

COc1ccc(-c2nnc(COc3ccc(NC(=O)Nc4ccc(Cl)c(C(F)(F)F)c4)cc3F)o2)cc1
active: T-47D breast 9.17% | BT-549 breast -2.18% | MDA-MB-435 melanoma 4.03% | SW-620 colon 9.95% | MCF7 breast 2.31% | HCT-116 colon 4.43% | KM12 colon 4.64%
inactive: HCC-2998 colon 13.8%

COc1ccc2c(c1)NC(=O)CN2c1nc(NC2CC2)nc2ccccc12
inactive: T-47D breast 13.2% | SW-620 colon 23.6%
active: BT-549 breast -17% | MDA-MB-435 melanoma -36% | MCF7 breast 9.56% | HCT-116 colon 0.461% | HCC-2998 colon 6.95% | KM12 colon 3.45%

CCCCn1c(=O)c(C2CNC(=O)c3ccccc3N2)cc2ccccc21 (centres undefined)
inactive: T-47D breast 93.7% | BT-549 breast 97.8% | MDA-MB-435 melanoma 105% | SW-620 colon 99.2% | MCF7 breast 99.6% | HCT-116 colon 94.9% | HCC-2998 colon 108% | KM12 colon 101%

CCSc1nnc(NC(=O)COc2ccc(Cl)cc2C)s1
inactive: T-47D breast 96% | BT-549 breast 110% | MDA-MB-435 melanoma 84% | SW-620 colon 102% | MCF7 breast 91% | HCT-116 colon 103% | HCC-2998 colon 131% | KM12 colon 109%

COc1cc(Cn2c(SCC(=O)Nc3cc(OC)c(OC)c(OC)c3)nc3ccccc3c2=O)cc(OC)c1OC
inactive: T-47D breast 77% | BT-549 breast 65.2% | MDA-MB-435 melanoma 102% | SW-620 colon 91.7% | MCF7 breast 95.3% | HCT-116 colon 58.3% | HCC-2998 colon 124% | KM12 colon 99.1%

O=C(/C=C/CN1CCOCC1)Nc1cc2c(Nc3ccc(F)c(Cl)c3F)ncnc2cc1OCCOC(F)F
inactive: BT-549 breast 54.3% | MDA-MB-435 melanoma 69.1% | SW-620 colon 89.7% | MCF7 breast 60.7% | HCT-116 colon 49.4% | HCC-2998 colon 69.1% | KM12 colon 74.1%
active: T-47D breast 1.51%

O=C(CCCn1c(=O)c2sc3ccccc3c2n2nnc(-c3ccccc3)c12)NCCc1cnc[nH]1
inactive: BT-549 breast 32.3%
active: T-47D breast 4.62% | MDA-MB-435 melanoma -49.9% | SW-620 colon -11.1% | MCF7 breast -47.4% | HCT-116 colon -86.6% | HCC-2998 colon -42.6% | KM12 colon -7.92%

CC(C)C(C(=O)CCN(C)C)c1ccc(Cl)cc1 (centres undefined)
inactive: T-47D breast 82.9% | BT-549 breast 90.5% | MDA-MB-435 melanoma 107% | SW-620 colon 108% | MCF7 breast 87.4% | HCT-116 colon 79.9% | HCC-2998 colon 104% | KM12 colon 104%

COc1ccc(-c2cn[nH]c2-c2cc(OC)c3c(c2)OCO3)cc1
inactive: T-47D breast 44% | BT-549 breast 59.3% | SW-620 colon 21.9% | MCF7 breast 13.1% | HCT-116 colon 13.6% | HCC-2998 colon 16.8% | KM12 colon 17.6%
active: MDA-MB-435 melanoma -55.4%

Nc1cc2c(cc1N)-c1cc(N)c(N)cc1C2
inactive: T-47D breast 110% | BT-549 breast 79.7% | MDA-MB-435 melanoma 108% | SW-620 colon 102% | MCF7 breast 93.5% | HCT-116 colon 104% | HCC-2998 colon 105% | KM12 colon 101%

COc1ncc(-c2ccc3ncnc(Nc4cccc(Cl)c4)c3c2)cc1NS(=O)(=O)CCN1CCOCC1
inactive: MDA-MB-435 melanoma 11.8% | SW-620 colon 29.5% | HCT-116 colon 29.7% | HCC-2998 colon 18.9% | KM12 colon 26%
active: T-47D breast -10.6% | BT-549 breast -4.07% | MCF7 breast 7.16%

COc1ccc(-c2nc(-c3ccccc3)c(-c3ccccc3)n2C2CC2)cc1OC1CCCCC1
inactive: T-47D breast 58.4% | BT-549 breast 97.3% | MDA-MB-435 melanoma 72.5% | SW-620 colon 58.2% | MCF7 breast 52% | HCT-116 colon 38.8% | HCC-2998 colon 83.2% | KM12 colon 62.2%

O=c1c2cccc3c(Nc4ccc(F)cc4)ccc(c32)c2nc3ccccc3n12
inactive: T-47D breast 23.4% | BT-549 breast 87.5% | MDA-MB-435 melanoma 99.6% | SW-620 colon 88% | MCF7 breast 10.1% | HCT-116 colon 93.9% | HCC-2998 colon 76.1% | KM12 colon 74.4%

CCN(CC)CCCNc1nc(C)cc(Nc2ccc3nc(C)cc(N)c3c2)n1
inactive: T-47D breast 92.2% | BT-549 breast 84.9% | MDA-MB-435 melanoma 103% | SW-620 colon 117% | MCF7 breast 92.8% | HCT-116 colon 93% | HCC-2998 colon 97.6% | KM12 colon 101%

Cc1cc(-c2ccccc2)c(C)n1Cc1ccc(Cl)cc1
inactive: T-47D breast 50.5% | BT-549 breast 37.7% | SW-620 colon 22.7% | MCF7 breast 23.5% | HCT-116 colon 15% | HCC-2998 colon 74.2% | KM12 colon 27.6%
active: MDA-MB-435 melanoma -18.4%

O=c1[nH]c2ccccc2cc1-c1nnc(Cc2ccccc2)o1
active: HCT-116 colon 7.52%
inactive: T-47D breast 42.2% | BT-549 breast 48.9% | MDA-MB-435 melanoma 52.9% | SW-620 colon 45% | MCF7 breast 20.5% | HCC-2998 colon 78.9% | KM12 colon 77.8%

Cc1ccc(Cn2c(-c3cccs3)nc3ccccc32)cc1
inactive: T-47D breast 72.5% | BT-549 breast 128% | MDA-MB-435 melanoma 111% | SW-620 colon 81.2% | MCF7 breast 87.7% | HCT-116 colon 76.5% | HCC-2998 colon 94.9% | KM12 colon 96%
